Reference: PubChem BioAssay
The source made the active and inactive calls.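 Rule for the calls, unless noted: active = inhibition above 20% together with a positive visual image hit; inconclusive = visual image hit but inhibition not above 20%; inactive = no visual image hit.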

Legend:
[1] = inhibitors of TNFa-induced NFkB p65 translocation, primary screen, imaging, HUVEC, MLSMR starter and 10KST1 sets (AID 438); conditions: HUVEC TNFa-induced p65 nuclear translocation; cell count: measured here: nuclei count (cytotoxicity indicator), at 2.08 µM; inhibition: at 2 µM, stronger effect = higher value, 0% TNFa-plus-vehicle, 100% no-TNFa wells;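 note: compound added about 3h40 before a 20 min TNFalpha stimulation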;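 for inhibition: signal is the nuclear over cytoplasmic p65 intensity ratio per well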
[2] = inhibitors of mutant huntingtin aggregation, primary screen, imaging, exon1htt(103Q)mCFP cells, high-content imaging (AID 483;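 active = visual image review flags a hit and inhibition of aggregation exceeds 20%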;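 note: compound exposure lasted 3 days before fixation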;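 for nuclei count: percent of the per-plate median nuclei count of sample wells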); conditions: exon1htt(103Q)mCFP cell line, aggregate imaging, at 2 µM; inhibition of aggregation: stronger effect = higher value; nuclei count: measured here: cell count, toxicity
[3] = inhibitors of E-selectin induction by TNFa, primary screen, imaging, HUVEC, immunofluorescence, MLSMR starter and 10KST1 sets (AID 487;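 active = visually confirmed hit in the image check and inhibition above 20%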;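 for inhibition: signal is fraction of cell area covered by stained E-selectin grains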;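 for nuclei count: 100% = median nuclei count of all wells on the same plate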); conditions: HUVEC TNFalpha-induced E-selectin immunofluorescence imaging, at 2 µM; inhibition: stronger effect = higher value; nuclei count: measured here: cell number, toxicity
[4] = biological target: Voltage-gated potassium channel subunit beta-2 (Rattus norvegicus) (UniProt P62483); experiment: KvBeta enzyme negative modulators, primary screen, biochemical, NADPH fluorescence (AID 622;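 active = fluorescence slope higher than the sample average by over 3 SD, cut at about -0.22 in these data, passing the limit was not always enough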;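 note: slope of raw intensity against log time taken from 70 to 1610 s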); conditions: recombinant KvBeta, 4-cyanobenzaldehyde reduction, at 10 µM, stronger effect = higher value
Voltage-gated potassium channel subunit beta-2 (Rattus norvegicus), sequence (P62483 whole entry, looked up): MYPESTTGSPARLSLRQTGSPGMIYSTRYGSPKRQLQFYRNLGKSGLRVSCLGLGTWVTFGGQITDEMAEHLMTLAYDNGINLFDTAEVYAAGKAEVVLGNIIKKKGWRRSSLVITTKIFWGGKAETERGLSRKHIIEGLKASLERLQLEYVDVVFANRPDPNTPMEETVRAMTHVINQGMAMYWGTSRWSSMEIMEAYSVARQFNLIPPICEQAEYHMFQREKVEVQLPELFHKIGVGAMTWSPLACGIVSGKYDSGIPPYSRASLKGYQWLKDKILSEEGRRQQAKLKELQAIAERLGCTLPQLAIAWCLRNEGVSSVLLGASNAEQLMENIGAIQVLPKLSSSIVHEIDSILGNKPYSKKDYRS

[5] = biological target: Voltage-gated potassium channel subunit beta-2 (Rattus norvegicus) (UniProt P62483); experiment: KvBeta positive modulators, primary screen, biochemical, NADPH fluorescence (AID 623;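 active = NADPH fluorescence slope more negative than the mean of all samples by about 3 SD, 99.7% confidence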;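 note: fluorescence intensity change per second fitted from 20 to 320 s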); conditions: Recombinant KvBeta, NADPH fluorescence decrease slope, 10 min; at 10 µM; stronger effect = lower value
[6] = biological target: Alpha-2C adrenergic receptor (Homo sapiens) (UniProt P18825); experiment: modulators of alpha2C/GIRK thallium flux, primary screen, cell-based, HEK293 alpha2C/GIRK1/2 (AID 624;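 active = fluorescence slope after compound addition differing from the mean of all screened samples at 99.7% confidence, in either direction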;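 note: slope of fluorescence ratio to pre-addition baseline per second over 15 to 24 s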); conditions: thallium flux BTC fluorescence, at 10 µM, actives lie on both sides
Alpha-2C adrenergic receptor (Homo sapiens), sequence (P18825 whole entry, looked up): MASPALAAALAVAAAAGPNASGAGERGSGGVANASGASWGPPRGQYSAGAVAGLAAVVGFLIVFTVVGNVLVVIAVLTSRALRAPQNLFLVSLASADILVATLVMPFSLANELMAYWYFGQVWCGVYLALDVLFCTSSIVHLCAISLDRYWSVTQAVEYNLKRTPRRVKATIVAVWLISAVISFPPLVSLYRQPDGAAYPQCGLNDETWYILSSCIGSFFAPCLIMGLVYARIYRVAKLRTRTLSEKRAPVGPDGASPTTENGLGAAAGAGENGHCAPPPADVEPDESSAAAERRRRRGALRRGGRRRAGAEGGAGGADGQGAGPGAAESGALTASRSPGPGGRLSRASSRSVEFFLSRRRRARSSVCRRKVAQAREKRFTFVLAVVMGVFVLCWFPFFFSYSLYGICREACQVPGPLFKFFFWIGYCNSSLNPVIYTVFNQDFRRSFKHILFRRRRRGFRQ

[7] = inhibitors of Sendai virus-induced IRF3 signaling, primary screen, TLR/RLR signaling modifier project, cell-based, Sendai virus stimulus, luciferase, 10K MLSCN set (AID 602276;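 active = inhibition at or above 50% at 10 µM; inactive = inhibition below 50%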;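 note: firefly luciferase from ISG56 promoter only with Renilla not read in this screen; 0% = Sendai virus plus DMSO and 100% = medium plus DMSO without virus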); conditions: HEK293 RL24 IRF3 luciferase reporter, at 10 µM, stronger effect = higher value
[8] = inhibitors of poly I:C-induced TLR3 signaling, primary screen, cell-based, poly I:C stimulus, luciferase, 10K MLSCN set (AID 602277;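 active = inhibition of the reporter signal at or above 50%; inactive = inhibition below 50%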); conditions: HEK293-TLR3 RL24 IRF3 luciferase reporter, at 10 µM, stronger effect = higher value

SMILES	cell count [1]	inhibition [1]	inhibition of aggregation [2]	nuclei count [2] [%]	inhibition [3]	nuclei count [3] [%]	fluorescence slope [4]	NADPH fluorescence slope [5]	slope [6]	inhibition [7]	inhibition [8]
CC(=O)c1ccc(NC(=O)CSc2nnc(-c3ccoc3C)n2Cc2ccccc2)cc1	366	-4.2% (inactive)	5.2% (inactive)	98.2	-35.8% (inactive)	99.5	-0.432 (inactive)	-2e-09 (inactive)	0.00468 (inactive)	-9.45% (inactive)	-12% (inactive)
CON(C)c1nc(Oc2ccc(=O)[nH]n2)nc(N(C)C)n1	678	-6.2% (inactive)	-9.5% (inactive)	85.9	-48.5% (inactive)	101	-0.351 (inactive)	1.4e-05 (inactive)	0.00477 (inactive)	16.3% (inactive)	19.3% (inactive)
CCOC(=O)c1[nH]c(C)c(C(=O)Nc2ccccc2C)c1C	619	12.1% (inactive)	-101% (inactive)	7.1	-15.2% (inactive)	94.8	-0.603 (inactive)	-5.4e-05 (inactive)	0.00703 (inactive)	27.7% (inactive)	11.1% (inactive)
O=C(CCn1c(=O)oc2ccccc21)NCCN1CCOCC1	653	-15.1% (inactive)	2.6% (inactive)	110	-9.1% (inactive)	99.8	-0.58 (inactive)	-5.4e-05 (inactive)	0.00667 (inactive)	-16.3% (inactive)	-13% (inactive)
COCCNC(=O)CCCCCN1C(=O)CCC1=O	221	-7.7% (inactive)	-8.5% (inactive)	85.3	25.1% (inactive)	71.9	-0.595 (inactive)	-5.1e-05 (inactive)	0.00625 (inactive)	11.6% (inactive)	24.9% (inactive)
O=C(CC1(O)C(=O)Nc2ccccc21)c1ccc2c(c1)OCO2 (stereo not drawn)	484	4.5% (inactive)	-8.1% (inactive)	102	-22.5% (inactive)	110	-0.384 (inactive)	2.8e-06 (inactive)	0.00339 (inactive)	10.1% (inactive)	35.2% (inactive)
COc1cc(NC(=O)CC(C)C)ccc1NC(=O)c1ccco1	612	-6% (inactive)	10.4% (inactive)	93.3	44.4% (inactive)	47.6	-0.605 (inactive)	1e-05 (inactive)	0.00539 (inactive)	-64.3% (inactive)	-135% (inactive)
CCOc1ccc(C2C(C(=O)OC)=CN(CCOC)C=C2C(=O)OC)cc1	298	6% (inactive)	-3.4% (inactive)	105	-6% (inactive)	110	-0.141 (inactive)	-8.2e-06 (inactive)	0.00651 (inactive)	-9.2% (inactive)	7.51% (inactive)
Cc1ccc(O)c(-c2cc(C(=O)Nc3ccc(S(=O)(=O)N4CC(C)OC(C)C4)cc3)[nH]n2)c1 (stereo not drawn)	371	6.2% (inactive)	0.4% (inactive)	97.2	0.1% (inactive)	92.7	-0.478 (inactive)	-0.000199 (inactive)	0.00494 (inactive)	22.4% (inactive)	43.5% (inactive)
CC(=O)N1CCc2cc(S(=O)(=O)CCC(=O)Nc3cccc(F)c3)ccc21	331	-1.4% (inactive)	0.3% (inactive)	126	-19.8% (inactive)	112	-0.369 (inactive)	-4e-05 (inactive)	0.00334 (inactive)	7.41% (inactive)	19.1% (inactive)
O=C(NC1CCCCCC1)C1CCCN(S(=O)(=O)c2cccs2)C1 (stereo not drawn)	714	-6.2% (inactive)	-1% (inactive)	109	-27.6% (inactive)	108	-0.428 (inactive)	-6.4e-05 (inactive)	0.00338 (inactive)	-10.9% (inactive)	2.4% (inactive)
CCOC(=O)c1cc(-c2nnc(-c3ccc(Oc4ccccc4)cc3)o2)c(C)nc1C	761	-3.9% (inactive)	17.5% (inactive)	102	-20.7% (inactive)	110	-0.499 (inactive)	-2.6e-05 (inactive)	0.0114 (active)	7.09% (inactive)	12.2% (inactive)
Cc1ccc(S(=O)(=O)CC(=O)N2CCCCCC2)cc1	615	9.2% (inactive)	17% (inactive)	103	-33% (inactive)	112	-0.504 (inactive)	-5.2e-05 (inactive)	0.0061 (inactive)	-16.3% (inactive)	-15.4% (inactive)
